Shown are actives, neighbours in structure and some others; about 1.3% of the full set was active somewhere.
IDE act: activators of human insulin-degrading enzyme in cells; HEK cells, FAbeta-B cleavage, fluorescence polarization; 0% vehicle, 100% cell-free pure enzyme wells; P14735; AID 493087; 340,000 compounds, 0.073% hits; activation, % at 5.96 µM;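 active = activation above the mean of all tested compounds plus 3 SD, set per screening campaign, cut at about 17% in these data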
PKA-R2B act: PKA-R2B complex activation | PKA-R2B holoenzyme dissociation, Cy5-IP20 fluorescence polarization; R2B truncated from residue 108, S112A mutant; 0% DMSO only, 100% 113 µM cGMP | activation, % at 11.4 µM | 340,000 compounds, 0.079% hits;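 active = activation above a cutoff set at the mean over all compounds plus 3 SD, cut at about 18% in these data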;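 also: higher means more holoenzyme dissociation and a rise in polarization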
PKA-R1A act: activators of PKA-R1A complex | P00514+P68181 | PKA-R1A dissociation, Cy5-IP20 fluorescence polarization; scaled: DMSO 0%, 113 µM cGMP 100% | activation, % at 11.4 µM | 340,000 compounds, 0.083% hits;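 active = percent activation above the mean of all tested compounds plus 3 SD, cut at about 19% in these data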;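 also: higher means more PKAc released from R1A so a rise in polarization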
IDE cell inh: cellular human IDE inhibition | HEK cells, FAbetaB cleavage, fluorescence polarization | AID 434962 | P14735 | 320,000 compounds, 0.41% hits | inhibition, % at 5.59 µM;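 active = percent inhibition above the average of all tested compounds plus 3 SD, set per screening campaign, cut at about 16% in these data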;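 also: IDE supplied by intact live HEK cells; FP after avidin binding of uncleaved biotin substrate so inhibition keeps polarization high; 0% = DMSO wells and 100% = 60 µM reference IDE inhibitor Ii1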
Rin1-Abl PPI inh: human Rin1-Abl interaction inhibition | 360,000 compounds, 0.4% hits | AID 588664 | inhibition, % at 7.35 µM | TR-FRET Rin1/Abl binding, biochemical; in the data active = inhibition above about 5%, passing the limit was not always enough
eLon inh: E. coli protease La inhibition; P0A9M0; purified E. coli Lon protease, fluorescence polarization; inhibition, % at 7.94 µM; 360,000 compounds, 0.42% hits; AID 602123; in the data active = inhibition above about 13%, passing the limit was not always enough;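 also: 0% = enzyme with probe and DMSO and 100% = no enzyme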
Target sequence (P0A9M0 whole entry, looked up): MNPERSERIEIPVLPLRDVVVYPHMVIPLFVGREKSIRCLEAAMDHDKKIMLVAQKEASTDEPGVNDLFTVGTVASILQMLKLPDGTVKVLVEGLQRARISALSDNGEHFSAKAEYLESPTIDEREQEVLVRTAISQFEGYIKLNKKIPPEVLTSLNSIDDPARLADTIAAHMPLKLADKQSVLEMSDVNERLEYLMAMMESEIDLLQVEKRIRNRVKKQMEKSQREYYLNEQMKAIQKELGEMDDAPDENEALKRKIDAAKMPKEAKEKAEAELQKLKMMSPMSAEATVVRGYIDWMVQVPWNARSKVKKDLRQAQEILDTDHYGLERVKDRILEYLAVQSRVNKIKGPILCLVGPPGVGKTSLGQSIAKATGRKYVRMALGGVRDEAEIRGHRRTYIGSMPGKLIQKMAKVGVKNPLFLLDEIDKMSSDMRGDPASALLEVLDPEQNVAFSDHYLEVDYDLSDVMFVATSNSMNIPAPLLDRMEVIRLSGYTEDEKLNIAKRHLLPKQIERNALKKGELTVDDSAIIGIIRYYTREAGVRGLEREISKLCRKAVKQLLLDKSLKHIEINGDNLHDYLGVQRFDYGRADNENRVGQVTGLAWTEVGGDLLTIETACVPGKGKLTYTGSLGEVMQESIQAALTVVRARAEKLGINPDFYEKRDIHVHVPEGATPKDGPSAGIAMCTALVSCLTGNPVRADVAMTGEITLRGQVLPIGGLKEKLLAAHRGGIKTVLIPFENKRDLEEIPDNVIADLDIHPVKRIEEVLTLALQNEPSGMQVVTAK
Starred values were filed as active, the others as inactive; i = inactive; x = not tested or not shown.

SMILES	IDE act	PKA-R2B act	PKA-R1A act	IDE cell inh	Rin1-Abl PPI inh	eLon inh
O=S(=O)(Oc1ccccc1-c1ccccc1)c1ccccc1	4	-7	0	x	2	-2
Cc1cc2cc(CNC(=O)c3cc4ccccc4o3)ccc2n1C	x	x	x	3	x	x
CN(C)C(=O)CCc1ccc2c3c([nH]c2c1)[C@]1(CCC2CCCC2)[C@@H](C(=O)N2CCOCC2)C[C@H](CC(=O)NCc2cccc(C(F)(F)F)c2)C(=O)N1CC3	2	-1	-2	x	0	3
C#CCOCCOCCOCCNc1nc(N2CCN(C(=O)CCCCCCCCCCNC(=O)[C@H](CCCCN)n3cc(C)nn3)CC2)nc(N2CCN(C(=O)CCCCCCCCCCNC(=O)[C@@H]([C@H](C)CC)n3cc(CCCCCN)nn3)CC2)n1	39*	3	8	4	12*	-6
O=C(CSc1nnc(Cc2cc(=O)[nH]c(=O)[nH]2)n1-c1ccc(F)cc1)N1CCCCC1	4	7	-4	1	-5	14*
Cc1ccc(N2CCN(CCc3nc4cc(NS(C)(=O)=O)ccc4n3C)CC2)cc1	-1	-7	0	8	-1	7
Cc1ccc[n+](-c2[nH]c(=O)sc2/C=N/N=C(\[O-])CCn2c3ccccc3c3ccccc32)c1	6	1	2	-4	-5	9
Cc1nc(NS(=O)(=O)c2ccccc2C)c2c3c(sc2n1)CCC3	x	x	x	2	x	x
COC(=O)c1cc2c(-c3ccccc3)cc3ccccn3c-2c1C(=O)OC	1	-6	1	4	4	7
CCN(CC(=O)Nc1cccc(OC)c1)C(=O)c1ccncc1	6	-1	4	-3	2	1
CC(OC(=O)CC1CC2CCC1C2)C(=O)Nc1ccc(N2CCOCC2)cc1 (stereo unspecified)	4	4	1	8	-2	-2
CCCCCc1nnc(NC(=O)C2CCCO2)s1 (stereo unspecified)	36*	-4	1	1	1	-7
CN(C)C(=O)c1ccc(NC(=O)c2cccc(S(=O)(=O)N3CCCc4ccccc43)c2)cc1	-1	-9	-6	8	4	0
Nn1c(Cc2ccccc2)n[nH]c1=S	5	-4	1	3	2	5
O=C(CC1NCCNC1=O)Nc1ccccc1 (stereo unspecified)	4	0	-6	0	2	4
Cc1ccccc1Cn1ccc(NC(=O)c2cnn3c2NC(c2ccccc2)CC3C(F)(F)F)n1 (stereo unspecified)	-4	-11	-5	3	0	22*
CC(c1ccccc1)N(CCC(c1ccccc1)C1CCOC(C)(C)C1)C(=O)c1ccco1 (stereo unspecified)	-2	-11	2	2	-1	4
COc1cc(/C=C(\C#N)c2nc3ccccc3s2)ccc1OCC(=O)Nc1ccccc1	1	-7	-1	28*	-1	-78
O=[N+]([O-])c1ccc(S(=O)(=O)Nc2ccc3c(c2)OCCO3)cc1	5	-5	2	-1	2	14
C#CCOCCOCCOCCNc1nc(N2CCN(C(=O)CCCCCCCCCCNC(=O)[C@H]([C@@H](C)CC)n3cc(CCCCCN)nn3)CC2)nc(N2CCN(C(=O)CCCCCCCCCCNC(=O)[C@@H]([C@H](C)O)n3cc(C)nn3)CC2)n1	39*	-15	5	-11	2	17
Cc1ccc(S(=O)(=O)NN2C(=O)/C(=C/c3cccc(F)c3)SC2=S)cc1	-2	-3	0	-1	0	-1
COCCCNc1c2c3c(cccc3[nH]c1=O)C(=O)c1ccccc1-2	33*	9	0	-7	-97	-38
O=C(NCCCn1ccnc1)/C(=C/c1ccc(F)cc1)NC(=O)c1ccccc1	3	-2	2	2	2	0
Cc1ccc(S(=O)(=O)Nc2nc3ccccc3nc2NCc2ccco2)cc1	-9	-13	8	6	1	38*
CC(=O)N1CCC(=O)Nc2ccc([N+](=O)[O-])cc21	20*	-7	-9	9	4	0
SMILES	IDE act	PKA-R2B act	PKA-R1A act	IDE cell inh	Rin1-Abl PPI inh	eLon inh
CCN(CC(=O)Nc1c(F)cccc1F)C(=O)Cc1n[nH]c(=O)c2ccccc12	-2	-1	1	-3	-2	-4
CCc1ccc(NS(=O)(=O)c2cc3c(cc2C)n(C)c(=O)c(=O)n3C)cc1	-6	1	-5	4	-8	0
Cc1cccc(C(C)C)c1-n1nnnc1-c1ccccc1	6	5	8	-1	2	-5
O=c1c2ccccc2sn1-c1cc(S(=O)(=O)N2CCOCC2)ccc1N1CCCC1	-36	-4	2	51*	-6	7
COc1ccc(C2=NN(CN3C(=O)C(=O)c4ccccc43)C(c3ccc(Br)cc3)C2)cc1 (stereo unspecified)	1	11	7	2	3	-1
COc1ccc2c(-c3ccccc3)cc(SCC(=O)NC(N)=O)nc2c1	26*	4	-1	5	2	9
c1coc(-c2nc(-c3ccco3)c(-c3ccco3)nc2-c2ccco2)c1	3	3	15	-7	6	17*
O=[N+]([O-])c1cccc(Cl)c1NCCNc1ncc(C(F)(F)F)cc1Cl	73*	-4	-5	7	1	1
CN1CC=C2C(C#N)=C(N)C(C#N)(C#N)C(CCc3ccccc3)C2C1 (stereo unspecified)	4	-2	-9	4	-3	33*
COCCCNC(=O)CNC(=O)c1cn(-c2ccccc2OC)c(=O)c2ccccc12	-2	-6	-12	-3	-5	-2
CCOC(=O)C1CCN(C(=O)c2ccc(SC)cc2OC)CC1	-3	-5	3	4	0	5
CCOc1ccc(C2OC34CCCCC3C(C#N)(C#N)C2(C#N)C(=N)O4)cc1OC (stereo unspecified)	2	-12	-9	7	0	34*
CCC1(c2ccccc2)NC(=O)N(CC(=O)NCc2ccccc2OC)C1=O (stereo unspecified)	5	-4	-6	12	3	-1
Nc1c(C(=O)NCc2ccco2)c2nc3ccccc3nc2n1CCc1ccc(F)cc1	0	0	-13	3	15*	-19
O=c1c(O)c(-c2cc(O)c(O)c(O)c2)oc2cc(O)cc(O)c12	-4	-12	-1	3	55*	6
Cc1cc(C)nc(SCc2ccc(C(=O)NN=C3CCCC3)cc2)n1	0	8	-3	9	1	1
CN1CCN(/C=C(\C#N)S(=O)(=O)c2ccc(Cl)cc2)CC1	1	4	-4	-1	0	1
CC1=NN(c2ccccc2)C(=O)C1=Cc1ccccc1	x	-9	-6	x	29*	13
